Data on 37 compounds can be found in publication PMC12670160, “A drug-repurposing screen of FDA- and EMA-approved drugs identifies two NF-κB inhibitors active against eumycetoma” (Journal of Antimicrobial Chemotherapy, 2025).

Where a name gives a salt, the structure may show the parent alone. Read-outs that look alike come from different tables or passages of the source. In all, about 5,300 compounds went through this assay and about 130 (2.5%) showed an effect of 50% or more. For the sample, strong results were picked, then their nearest neighbours and some compounds at random.

The assay concerns M. mycetomatis strain mm55. Conditions: primary screen, metabolic activity vs growth control, 96 h, 2 µM, inhibitor.

In the case of `CCNCCS(=O)(=O)NC[C@@]1(c2ccccc2)SC(NC(=O)C(C)(C)C)=NN1C(=O)C(C)(C)C` [ONC0000804, litronesib], the “% viability” value is 77.28%.

Turning to `O=C(O)CN(CCN(CC(=O)O)CC(=O)O)CCN(CC(=O)O)CC(=O)O` [ONC0005602, pentetic acid], under “Madurella mycetomatis metabolic activity at 2µM (%)”, the “% viability” value is 107.7%.

Consider `NC(=O)C[C@H](N)C(=O)O` [ONC0002130, lasparagine], for which the “% viability” value came to 76.47%. Same read-out and setting: in the case of `Clc1ccc(C(Cn2ccnc2)OCc2csc3c(Cl)cccc23)c(Cl)c1` (stereo not shown) [ONC0005215, sertaconazole nitrate] it was 82%. Same read-out and setting: under `COc1ccc2c(NC(=O)Nc3cccc(C(F)(F)F)n3)ccnc2c1` [ONC0002529, a1070722] stands 76.76%; under `OC(Cn1cncn1)(Cn1cncn1)c1ccc(F)cc1F` [ONC0005572, fluconazole], 73.77%; under `COc1cc2nc(N3CCCN(C)CC3)nc(NC3CCN(Cc4ccccc4)CC3)c2cc1OC` [ONC0004534, bix 01294], 44.63%.

As for `CC(=O)O[C@]1(C(C)=O)CCC2C3C[C@H](C)C4=CC(=O)CC[C@]4(C)C3CC[C@@]21C` (stereo partly drawn) [ONC0000456, medroxyprogesterone acetate], the “% viability” value is 83.76%. Same read-out and setting: under `CC(C)OC(=O)CNC(=O)[C@H](CS)NC(=O)CC[C@H](N)C(=O)O` [ONC0002985, glutathionemonoisopropylester] stands 70.59%. Same read-out and setting: under `NCCNc1ccc(NCCN)c2c1C(=O)c1ccncc1C2=O.O=C(O)/C=C\C(=O)O.O=C(O)/C=C\C(=O)O` [ONC0000916, pixantrone dimaleate] stands 85.22%.

As for `CCC(=O)OCC(=O)C1(OC(=O)CC)[C@H](C)C[C@H]2C3[C@H](Cl)CC4=CC(=O)C=C[C@]4(C)[C@H]3[C@@H](O)C[C@@]21C` (stereo partly shown) [ONC0002939, alclometasonedipropionate], the “% viability” value worked out at 82.49%. On the same count and under the same terms, under `N=C(N)c1ccc(/C=C/c2ccc(C(=N)N)cc2O)cc1` [ONC0003463, hydroxystilbamidine] stands 43.6%; under `CC/C(=C(\c1ccccc1)c1ccc(OCCN(C)C)cc1)c1ccccc1` [ONC0000595, tamoxifen citrate], 106.5%; under `CC(C)(C)c1cc(C(C)(C)C)c2c(c1)C(O)(C(F)(F)F)C(=O)O2` (stereo not shown) [ONC0001539, racbhff], 123.7%. On the same count and under the same terms, under `CC(C)[C@@H]1CC[C@@H](C)C[C@@H]1P(=O)(c1ccccc1)c1ccccc1` [ONC0003951, dpo1] stands 47.19%. As for `C=CCN(C)CCCCCCOc1ccc(C(=O)c2ccc(Br)cc2)c(F)c1` [ONC0001825, ro 488071 fumarate], the “% viability” value is given as 29.93%. Take `C#C[C@]1(OC(=O)CCCCCC)CC[C@H]2[C@@H]3CCC4=CC(=O)CC[C@@H]4[C@H]3CC[C@@]21C` [ONC0000267, norethisterone enanthate]: the “% viability” value came to 63.38%. Take `CCCC[C@H](NC(=O)[C@@H]1[C@@H]2[C@H](CN1C(=O)[C@@H](NC(=O)NC1(CS(=O)(=O)C(C)(C)C)CCCCC1)C(C)(C)C)C2(C)C)C(=O)C(=O)NC1CC1` [ONC0000734, narlaprevir]: the “% viability” value stood at 68.03%. Still for that read-out and setting: under `CCCCCCCCCCCCOCCOCCOCCOCCOCCOCCOCCOCCOCCO` [ONC0002139, polidocanol] stands 78.72%.

In the case of `O=C1c2ccccc2-n2c1nc1ccccc1c2=O` [ONC0003517, tryptanthrin], the “% viability” value worked out at 43.27%.

For `CC1(C)[C@@H]2C[C@H]1[C@@](C)(O)[C@@H](O)C2` [ONC0005321, pinanediol], the “% viability” value is given as 118.6%.

With `Nc1nc2c(ncn2[C@@H]2O[C@H](CO)[C@@H](O)[C@H]2O)c(=S)[nH]1` [ONC0004689, thioguanosine], the “% viability” value is 121.6%. Still for that read-out and setting: under `C[C@@]1(c2nc3c(C(N)=O)cccc3[nH]2)CCCN1` [ONC0004676, abt888 veliparib] stands 121%; under `CC(C)N[C@H]1CCn2c(=O)[nH]c3cccc(c32)[C@@H]1O` [ONC0003872, zilpaterol], 87.84%. With `NCC(=O)O` [ONC0001985, glycine], the “% viability” value is reported as 104.5%. Take `N=C(N)c1ccc(OCCCCCOc2ccc(C(=N)N)cc2)cc1` [ONC0003359, pentamidine isethionate]: the “% viability” value worked out at 71.33%. On to `Oc1ccc(C2(c3ccccc3F)CCC(F)(F)CC2)cc1` [ONC0000174, ac186], for which the “% viability” value is 93.25%. As for `COc1cc(-c2ccc(/N=N/c3ccc4c(S(=O)(=O)O)cc(S(=O)(=O)O)c(N)c4c3O)c(OC)c2)ccc1/N=N/c1ccc2c(S(=O)(=O)O)cc(S(=O)(=O)O)c(N)c2c1O` [ONC0002750, chicagoskyblue6b], the “% viability” value came out at 94.85%. Still for that read-out and setting: under `C[C@@]12CC[C@@H]3[C@@](CC[C@H]4[C@@]3(C)CCC[C@@]4(C)C(=O)O)(CC1=O)C2` [ONC0002858, isosteviol] stands 83.56%; under `CN(C)c1ccc2c(c1)Sc1cc(N(C)C)ccc1N2.CS(=O)(=O)O` [ONC0001830, leucomethylene blue mesylate], 74.38%; under `CN1C/C=C/CCOc2cccc(c2)-c2ccnc(n2)Nc2cccc(c2)C1` [ONC0001026, sb1317], 86.64%. The same measure, in the same setting: under `CCc1cc(-c2n[nH]c(C)c2-c2ccc3c(c2)OCCO3)c(O)cc1O` [ONC0003616, cct018159] stands 49.48%.

For the compound `CCCN1CCC[C@H](c2cccc(O)c2)C1` [ONC0002744, r33hydroxyphenylnpropylpiperidine hydrochloride], the “% viability” value is 58.06%. Take `O=C(Nc1nc(-c2cc(Cl)cs2)c(N2CCN(C3CCCCC3)CC2)s1)c1cnc(N2CCC(C(=O)O)CC2)c(Cl)c1` [ONC0002265, avatrombopag]: the “% viability” value came to 50.97%. Consider `CN1CCC2=C(C1)c1ccccc1Cc1ccccc12` [ONC0005445, setiptiline], for which the “% viability” value is listed as 113.1%. The same measure, in the same setting: under `CC(C)NCC(O)c1ccc([N+](=O)[O-])cc1` (stereo not drawn) [ONC0002319, nifenalol] stands 49.56%; under `COc1nc(C)nc(Cl)c1N=C1NCCN1` [ONC0003528, moxonidine], 108%.
